Source: PubChem BioAssay AID652126 (The Scripps Research Institute Molecular Screening Center, 2013)
About 3,700 (1%) of roughly 370,000 compounds were called active.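 Rule for the calls: active = activation above the mean over all tested compounds plus 3 SD (cut at about 0.9% in these data); inactive = the rest.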 Shown is part of a subset that was picked to be rich in actives.

tested on: Nuclear hormone receptor DAF-12 (Strongyloides stercoralis); assay: S. stercoralis DAF-12 nuclear receptor activators, primary screen, cell-based, luminescence, HEK293, GRIP1 co-expression, lit1-tk-luc (AID 652126); conditions: HEK293 ssDAF-12/GRIP1 lit1-tk-luc reporter, at 6.8 µM, hits give high values, % of 3 µM dafachronic acid response;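 note: 0% = DMSO-only wells and 100% = 3 µM delta7-dafachronic acid wells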

activation, inactive:
CC(C)[C@@H]1NC(=O)c2cc([N+](=O)[O-])cc(I)c2NCCC[C@@H](C(=O)NC(CC(=O)O)C(N)=O)NC(=O)[C@H](CO)NC1=O (stereo partly specified) -1.32%
COc1ccc(C2CC(c3cccs3)=NN2c2nc(C)c(C(C)=O)s2)cc1OC (stereo unspecified) -0.94%
COC(=O)[C@]12C[C@H](CC(=O)NCc3ccccc3)C(=O)N(Cc3ccccc3)C1=C[C@H](COCc1ccccc1)O[C@@H]2C -1.73%
COc1ccccc1NC(=O)c1cc(Cl)nnc1Cl -0.66%
COc1ccc(S[C@]2(C(=O)N(C)C)CC(=O)N(c3ccc(OC)cc3)[C@@H]2c2ccc(OC)cc2)cc1 -1.42%
COc1ccc(C(=O)Nc2ccc(-n3nncc3C(C)(C)C)cc2)cc1 -1.68%
O=C(COc1ccc(-c2ccccc2)cc1)NN=C1CCCC1 -1.61%
CCC(=O)Nc1ccc2c(c1)C(=O)N(C)[C@@H]1CC[C@@H](CC(=O)NCCc3ccccc3)O[C@H]1CO2 -0.55%
Fc1ccc2nc(COCc3nc4ccc(F)cc4[nH]3)[nH]c2c1 -1.23%
Cn1c(=O)c2c(nc(NCCNC(=O)c3ccco3)n2Cc2ccccc2F)n(C)c1=O -0.73%
CC(=O)N1CCCN(C2=Nc3ccccc3Sc3ccccc32)CC1 -1.69%
CC(=O)O[C@@]1(C(C)=O)CCC2[C@H]3C=C(C)C4=CC(=O)CC[C@@]4(C)C3CC[C@]21C (stereo partly specified) -1.19%
CCCC[C@H]1C2CC(OC(=O)NCc3ccccc3)C(C2)[C@H]2CCCCN21 (stereo partly specified) -1.06%
O=C1Nc2ccccc2OC1CC(=O)N1CCCCCCC1 (stereo unspecified) -0.55%
CCOC(=O)C1CCN(C(=O)C(C)(C)NC(=O)Nc2ccc(F)c(F)c2)CC1 -1.1%
O=C(O/N=C(/c1ccccc1)c1ccncc1)c1ccccc1[N+](=O)[O-] -0.74%
COc1cc(NC(=O)C2CCCN(S(=O)(=O)c3ccc(C(C)(C)C)cc3)C2)cc(OC)c1 (stereo unspecified) -0.79%
Cn1c(NCc2cccnc2)nc2cc(-c3ccc(F)cc3)sc2c1=O -1.06%
Cc1ccc(-n2c(SCC(=O)Nc3cccc4ccccc34)nnc2-c2ccccn2)cc1 -1.66%
C=CCN(C(=O)[C@@H](CCCC)[C@@H](O)c1ccc(Cl)cc1)c1ccccc1 -1.08%
CN(Cc1ccc(F)cc1)C(=O)COc1ccc2ccccc2c1 -0.45%
CS(=O)(=O)c1ccccc1C(=O)Nc1ccc2sccc2c1 -1.02%
O=C(CN1CCc2ccccc2C1)Nc1cccc(S(=O)(=O)N2CCOCC2)c1 -0.91%
CCN(CC)CC(=O)Nc1sc2c(c1C(=O)c1ccccc1C)CCC2 -1.11%
C/C(=N\NC(=S)NC1CCCCC1)c1ccc(C)o1 -2.41%
CC(C)CNc1cccc2c1S(=O)(=O)N(Cc1cn(Cc3ccc(Cl)cc3)nn1)Cc1ccccc1O2 -1.25%
CCn1c(NC(=O)c2nn(C)cc2Br)nc2ccccc21 -0.8%
CCCCNC(=O)C[C@H]1C[C@@]2(C(=O)OC)C(=C[C@H](COCc3ccccc3)O[C@@H]2C)N(Cc2ccc(Cl)cc2Cl)C1=O -1.35%
CCC(c1ccc(NC(=O)OC(C)(C)C)cc1)c1cc(OC)cc(OC)c1 (stereo unspecified) -1.95%
CCC(C)(C)NC(=O)c1cc([N+](=O)[O-])ccc1N1CCCCC1 -1.32%
CCC1CCc2c(sc(NC(C)=O)c2C#N)C1 (stereo unspecified) -1.82%
COc1ccc(Nc2cc(=O)n(-c3ccccc3)c3c2c(=O)n(C)c(=O)n3C)cc1 -0.93%
COc1ccc(-c2cc(-c3nnc(SCC(=O)Nc4cccc5ccccc45)n3N)[nH]n2)cc1 -1.73%
CC1CC(C)CN(CCCNC(=O)c2csc3c2CCCCC3)C1 (stereo unspecified) -1.8%
Cc1ccccc1CN1CCCCC(NC(=O)Nc2ccccc2F)C1=O (stereo unspecified) -1.37%
O=C(CCCCCN1C(=O)C2C3C=CC(C3)C2C1=O)Nc1ccccc1 (stereo unspecified) -1.12%
Cc1cc(=O)[nH]c(SCC(=O)Nc2ccc(F)cc2F)n1 -1.31%
Cc1ccc(NC(=O)c2cc(C)nn2-c2ccccc2)c(C)c1 -1.78%
CCC(C)[C@@H](C(=O)OC)N(CCc1cn(Cc2ccccc2)nn1)S(=O)(=O)c1ccccc1Br (stereo partly specified) -1.79%
CCOC(=O)C1=C(C)NC2=C(C(=O)CC(C)(C)C2)C1c1ccc2c(c1)OCO2 (stereo unspecified) -1.32%
O=C(C1CCCN1S(=O)(=O)c1ccccc1)N1CCc2ccccc2C1 (stereo unspecified) -1.12%
O=C1CC[C@@H](COc2ccc3[nH]cc(-c4ccccc4)c3c2-c2ccccc2)N1 -0.33%
COc1cncc(-c2cnc3sc(NCCc4ccccn4)nn23)c1 -1.45%
COc1ccc(CSc2nnc(-c3cccc(C)c3)n2C)cc1 -1.19%
Cn1c(=O)[nH]c(=O)c2c1nc(CN1CCN(c3ccccc3F)CC1)n2CCc1ccccc1 -1.22%

activation, active:
Cc1cccc(Nc2nc(-c3ccccc3)cs2)n1 2.9%
CCc1ccc2oc(-c3ccc(N)cc3)nc2c1 1.77%
Cc1ccc(C2=NN(C)c3nc4ccccc4n3C2)cc1 1.2%
COc1cccc(C(=O)OCc2cc(=O)oc3c(C)c(C)ccc23)c1OC 1.06%
CC(=O)Nc1ccc(NC(=O)COc2ccccc2C(=O)Nc2cccc(Cl)c2Cl)cc1 1.78%
Cc1ccc(N/C=C/C(=O)c2ccccc2)cc1C 3%
c1ccc(-c2cc(-c3ccccc3)[nH]n2)cc1 2.27%
Cc1noc(C)c1/C=N/Nc1ccc2ccccc2n1 1.61%
Cc1cc(C)nc(NS(=O)(=O)c2ccc(N/C=C\C(=O)c3cccs3)cc2)n1 1.14%
N#Cc1c(NC(=O)C2CCCO2)sc2c1CCCCC2 (stereo unspecified) 2.81%
Cc1ccc(NC(=O)c2cnc(SCC(=O)NCC3CCCO3)n(C)c2=O)cc1 (stereo unspecified) 1.27%
